Assays:
[1] = test system: Human papillomavirus type 1a protein E7 (residues 44-93); assay: HPV1a E7 fragment binders on microarrays, primary screen, biochemical, small-molecule microarray, residues 44-93, 635 nm fluorescence (AID 1108); details: small-molecule microarray binding, fluorescence 635 nm; higher = more signal;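 note: E7 fragment applied at 1 µg/mL in TBST for 1 h at 4 C; score combines spot fluorescence with its signal to noise ratio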
[2] = modulators of HCV replicon luciferase signal, primary screen, HCV replication inhibitor project, Huh7 cells, luciferase reporter (AID 1109); details: 48 h, higher = more signal;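 note: huh7 hepatoma cells harbouring a luciferase neomycin HCV replicon reporter; luciferase luminescence as measure of HCV replicon replication; test concentration not given here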
[3] = target: Left-right determination factor 2 (Homo sapiens) (UniProt O00292); assay: LEFTY2 binders on small-molecule microarrays, primary screen, biochemical, small-molecule microarray, 635 nm fluorescence scan (AID 1110); details: LEFTY2 binding, higher = more signal
[4] = target: Calmodulin-1 (Homo sapiens) (UniProt P0DP23); assay: CALM1 binders on microarrays, EGTA buffer, profiling panel, biochemical, small-molecule microarray, Cy5-labelled CALM1 (AID 1111); details: Cy5-CALM1 binding fluorescence, higher = more signal;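 note: labelled calmodulin applied in Tris saline Tween buffer holding calcium plus EGTA and DTT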
[5] = target: Calmodulin-1 (Homo sapiens) (UniProt P0DP23); assay: calcium-bound CALM1 binders on microarrays, profiling panel, artefact control for SMM control-protein annotation, biochemical, small-molecule microarray, Cy5-labelled CALM1, plus calcium (AID 1112); details: Cy5-CALM1 binding fluorescence, higher = more signal;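 note: score merges spot fluorescence with signal to noise from triplicate slides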
[6] = small-molecule microarray binders of probe aWnt5a, primary screen, biochemical, biotinylated probe, 635/667 nm fluorescence (AID 1113); details: higher = more signal;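 note: score merges 667 nm fluorescence intensity with signal-to-noise per printed feature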
[7] = small-molecule microarray binders of probe aShh, primary screen, biochemical, biotinylated probe, 635/667 nm fluorescence (AID 1114); details: higher = more signal;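 note: probe is biotin-labelled aShh protein from a stem cell growth factor screen; measures binding of labelled protein to compounds printed on the slide; score merges feature fluorescence at 667 nm with signal-to-noise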
[8] = small-molecule microarray binders of probe aNog, primary screen, biochemical, biotinylated probe, 635/667 nm fluorescence (AID 1115); details: higher = more signal;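 note: probe is biotinylated aNog protein used at 0.15 µg/mL for 1 h at 4 C; z-score combines 667 nm fluorescence of each spot with its signal to noise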
[9] = target: Torsin-1A-interacting protein 1 (Homo sapiens) (UniProt Q5JTV8); assay: LAP1 binders from COS7 cell lysate, primary screen, small-molecule microarray, 635/667 nm fluorescence (AID 1116); details: COS7-hLAP1 lysate binding, 635 nm fluorescence, higher = more signal
[10] = target: Alpha-bungarotoxin (Bungarus multicinctus) (UniProt P60615); assay: alpha-bungarotoxin binders on microarray, profiling panel, artefact control for SMM control protein annotation, biochemical, small-molecule microarray, Alexa647 label, 635/667 nm fluorescence (AID 1117); details: alpha-BTX-A647 binding fluorescence, higher = more signal
Alpha-bungarotoxin (Bungarus multicinctus), sequence (P60615 whole entry, looked up): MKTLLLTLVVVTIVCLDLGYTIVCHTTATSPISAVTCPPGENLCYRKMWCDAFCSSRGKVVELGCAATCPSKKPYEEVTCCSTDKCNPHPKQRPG

Left-right determination factor 2 (Homo sapiens), sequence (O00292 whole entry, looked up): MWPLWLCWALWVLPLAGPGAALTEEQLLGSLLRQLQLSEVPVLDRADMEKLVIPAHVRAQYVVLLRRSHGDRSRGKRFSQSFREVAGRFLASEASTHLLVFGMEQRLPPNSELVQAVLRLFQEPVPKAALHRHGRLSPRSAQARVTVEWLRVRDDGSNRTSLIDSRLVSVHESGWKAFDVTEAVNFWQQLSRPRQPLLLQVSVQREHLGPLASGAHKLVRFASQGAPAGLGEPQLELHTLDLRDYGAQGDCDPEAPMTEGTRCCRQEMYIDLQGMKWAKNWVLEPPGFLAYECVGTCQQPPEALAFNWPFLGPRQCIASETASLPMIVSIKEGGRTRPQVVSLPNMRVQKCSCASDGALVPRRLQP
Torsin-1A-interacting protein 1 (Homo sapiens), sequence (Q5JTV8 whole entry, looked up): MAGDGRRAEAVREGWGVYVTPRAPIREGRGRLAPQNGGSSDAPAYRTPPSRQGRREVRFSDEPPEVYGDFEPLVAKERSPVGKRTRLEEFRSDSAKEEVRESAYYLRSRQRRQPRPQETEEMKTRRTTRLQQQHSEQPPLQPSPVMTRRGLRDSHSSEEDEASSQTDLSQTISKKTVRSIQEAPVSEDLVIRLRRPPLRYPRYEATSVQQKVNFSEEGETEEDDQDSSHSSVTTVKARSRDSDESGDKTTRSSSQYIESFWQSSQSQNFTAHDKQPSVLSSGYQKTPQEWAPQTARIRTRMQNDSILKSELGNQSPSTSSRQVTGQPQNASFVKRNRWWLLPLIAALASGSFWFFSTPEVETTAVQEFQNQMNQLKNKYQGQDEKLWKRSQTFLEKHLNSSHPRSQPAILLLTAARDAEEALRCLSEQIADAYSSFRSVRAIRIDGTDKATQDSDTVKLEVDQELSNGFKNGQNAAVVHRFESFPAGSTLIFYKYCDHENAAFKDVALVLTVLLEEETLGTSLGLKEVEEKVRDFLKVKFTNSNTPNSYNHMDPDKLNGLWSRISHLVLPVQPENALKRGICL

SMILES | composite z-score [1] | z-score [2] | composite z-score [3] | composite z-score [4] | composite z-score [5] | composite z-score [6] | composite z-score [7] | composite z-score [8] | composite z-score [9] | composite z-score [10]
CCOC(=O)C1=CCC(c2ccncc2)N(S(=O)(=O)c2ccc(C)cc2)C1 (stereo not given) | 1.47 | -2.8 | 0.502 | 1.61 | 0.276 | -0.0125 | -0.154 | -0.389 | 2.15 | 0.842
COC(=O)[C@H]1N=C(c2ccc(OCCCO)cc2)O[C@H]1c1ccccc1N=[N+]=[N-] | 1.05 | -1.78 | -0.223 | 0.203 | 0.28 | 0.16 | 0.468 | 1.29 | 0.451 | 1.08
CC(C)N1CC=CC23O[C@@H]4/C=C\CCCOC(=O)C4[C@H]2C(=O)N(C(C)CO)[C@@H]3C1=O (stereo not given in full) | -0.7 | 0.314 | -0.794 | -0.814 | -0.242 | -0.308 | -0.167 | -0.356 | -0.401 | -0.393
C=C(COC)/C(=C/C[C@@H](OC(C)=O)c1cccc(OCCO)c1)c1cnc2ccccc2c1 | 0.848 | -1.73 | 0.754 | -0.534 | -0.593 | 0.0391 | 0.199 | -0.0065 | 0.302 | 1.87
CCCCC(=C=CC[C@H](O)c1cccc(OCCO)c1)C[C@H](O)c1cc(Cl)cc(Cl)c1O | 1.39 | -1.59 | -0.0526 | 0.154 | -0.484 | -0.096 | -0.0626 | 0.422 | 0.839 | 0.645
Cc1cccc([C@H]2C[C@H]3C(Br)=C[C@@]2(CO)C(=O)[C@]32CO2)c1 | 0.863 | -1.27 | -0.427 | -0.496 | -0.0921 | -0.0566 | -0.0348 | 0.247 | -0.374 | -0.357
COCCOC(=O)N1C(=O)[C@@]2(c3cc(C#CC4=CCCCC4)ccc31)[C@H](C(=O)N1CCCCCCC1)[C@H]1C(=O)O[C@H](c3ccccc3)[C@H](c3ccccc3)N1[C@@H]2c1ccccc1OCCO | 1.37 | -0.794 | 0.327 | 1.78 | 0.759 | 0.16 | 0.926 | 1.2 | 1.94 | 1
[N-]=[N+]=NCc1ccccc1[C@H]1OC(c2ccc(OCCCO)cc2)=N[C@@]1(Cc1ccccc1N=[N+]=[N-])C(N)=O | 1.44 | -1 | 0.373 | 1.1 | 0.613 | 0.117 | -0.111 | 0.924 | 0.154 | 1.03
Cc1ccc(S[C@]2(C(=O)NC(C)C)CC(=O)N(Cc3ccccc3)[C@@H]2c2ccc(CO)cc2I)cc1 | -0.0832 | -1.78 | -1.13 | 0.129 | 0.454 | -0.172 | 0.0711 | 0.813 | -0.426 | -0.684
CCCCC=C[C@@H](NC(=O)C(C)(C)C)c1ccccc1 | 1.28 | -3.07 | 0.466 | 0.815 | 0.113 | 0.0357 | 0.54 | 0.863 | -0.334 | 0.82
C=C(C(=O)CC[C@@H](OC(=O)c1ccccc1-c1ccccc1C(=O)O)c1ccc(OCCO)cc1)C(C)C | 1.33 | -2.58 | 0.63 | 0.653 | -0.698 | 0.0162 | 0.108 | -0.095 | 1.3 | 0.478
COc1cccc(C)c1NC(=O)O[C@H]1[C@H](OC(=O)Nc2ccc3c(c2)OCO3)[C@H](OC(=O)Nc2ccc3c(c2)OCO3)[C@@H](OC)O[C@@H]1CO | 1.47 | -0.466 | 0.262 | 1.6 | -0.406 | 0.122 | 0.715 | 0.351 | 0.305 | 1.57
CCCCC(=C=CC[C@H](O)c1ccccc1OCCO)CCO | 0.5 | -1.69 | -0.115 | -0.541 | -0.533 | -0.0031 | -0.108 | 0.0796 | 0.228 | 0.124
COc1cc(Cc2cc3c(c(-c4ccccc4)n2)[Si](C(C)C)(C(C)C)OC3)cc(OC)c1OC | -1.82 | 0.385 | 0.363 | -0.651 | -0.0062 | -0.175 | 0.915 | -0.359 | -0.181 | 1.34
C=CCNC(=O)[C@@H]1[C@H]2C(=O)O[C@H](c3ccccc3)[C@H](c3ccccc3)N2[C@H](c2ccc(OCCO)cc2)[C@@]12C(=O)N(C(=O)OCCOC)c1ccccc12 | 1.11 | -0.945 | 0.47 | 0.789 | 0.132 | -0.096 | 0.0639 | -0.103 | 1.58 | 1.04
CCOC(=O)C[C@H]1[C@H](OC(=O)Cc2ccc3c(c2)OCO3)[C@@H](NC(=O)CC(C)C)c2cc(OCCCO)ccc2N1C(=O)c1ccc2ccccc2n1 | 1 | -0.699 | 0.305 | 0.42 | -0.717 | -0.0405 | -0.221 | -0.0208 | 0.633 | 0.185
COC(=O)[C@@]1(Cc2ccc(F)cc2)[C@H]2c3cc(C(=O)N(C)C)n(Cc4cccc5ccccc45)c3C[C@H]2CN1C(=O)c1ccccc1 | 1.12 | -1.57 | -0.856 | 0.0818 | 0.189 | 0.492 | 1.76 | 1.53 | 1.17 | -0.145

— PubChem BioAssay
